# Screening data from PubChem BioAssay.
# In the library only some 4% were active in any assay of this set; here they are far more common.
# Rv3671c inh: Rv3671c (M. tuberculosis) protease inhibition; inhibition, % at 5.96 µM; 0.048% of 320,000 active; AID 2606; in the data active means inhibition above about 38%;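 further: extracellular domain of Rv3671c used as enzyme; 0% = enzyme with DMSO and 100% = no enzyme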
# Target sequence (P9WHR9 whole entry, looked up, the tested form may be a part): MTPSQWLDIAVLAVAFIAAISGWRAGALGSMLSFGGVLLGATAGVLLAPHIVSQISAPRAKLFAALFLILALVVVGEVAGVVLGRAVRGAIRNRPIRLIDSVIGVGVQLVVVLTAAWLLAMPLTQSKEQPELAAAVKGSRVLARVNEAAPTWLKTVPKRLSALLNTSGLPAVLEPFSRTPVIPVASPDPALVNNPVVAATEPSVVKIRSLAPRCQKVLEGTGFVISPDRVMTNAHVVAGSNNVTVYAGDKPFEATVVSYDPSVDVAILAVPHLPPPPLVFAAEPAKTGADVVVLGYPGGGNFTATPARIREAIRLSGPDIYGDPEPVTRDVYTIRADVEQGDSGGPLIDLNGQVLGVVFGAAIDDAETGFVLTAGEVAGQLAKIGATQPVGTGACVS
# RecA splice inh: inhibitors of M. tuberculosis RecA intein splicing; AID 2221; inhibition, % (concentration not given with the values); 0.75% of 290,000 active; cell-free RecA intein splicing, fluorescence; in the data active means inhibition above about 30%;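 further: 0% = vehicle wells and 100% = reference inhibitor control wells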
# FBA Mtb inh: Mtb fructose-bisphosphate aldolase inhibition. P9WQA3. purified M. tuberculosis FBA, fluorescence read-out. inhibition, % at 1 µM. 2.3% of 360,000 active;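 further: 0% = vehicle and 100% = reference inhibitor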
# GDH-TPI counter-1: inhibits GDH-TPI coupling enzymes, artifact for Mtb FBA screen; GDH-TPI coupled enzyme counterscreen, NADH absorbance; inhibition, % at 4.8 µM; 1.2% of 360,000 active; in the data active means inhibition above about 30%;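 further: 0% = DMSO wells and 100% = wells lacking the enzyme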
# Mtb UGM inh: Mtb UDP-galactopyranose mutase inhibition | P9WIQ1 | purified UGM, fluorescence polarization probe displacement | inhibition, % at 10 µM | 0.06% of 320,000 active; in the data active means inhibition above about 10%, passing the limit was not always enough
# Mtb betalactam: beta-lactam sensitization of Mtb H37Rv; M. tuberculosis H37Rv growth with meropenem, percent inhibition; inhibition, % at 25 µM; 0.27% of 330,000 active; call rule not given here;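 further: growth measured after seven days incubation then overnight dye step; 0% = bacteria only wells and 100% = bacteria with antibiotic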
# Mtb FBA inh conf: confirmation of M. tuberculosis fructose-bisphosphate aldolase inhibitors; inhibition, % at 1 µM; AID 651616; 78% of 5,600 active; purified M. tuberculosis FBA, fluorescence read-out; shares compounds with FBA Mtb inh;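 further: 0% = vehicle wells and 100% = reference inhibitor wells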
# GDH-TPI counter-2: inhibits GDH-TPI coupling enzymes, flagging Mtb FBA hits; GDH-TPI coupled enzyme counterscreen, fluorescence; 81% of 5,600 active; shares compounds with FBA Mtb inh; inhibition, % at 1 µM; in the data active means inhibition above about 10%
# GDH-TPI dose: GDH-TPI dose response counter-screen for Mtb FBA. 79% of 170 active. AID 652145. IC50, µM. GDH-TPI coupled enzyme assay, fluorescence, artifact counterscreen. shares compounds with FBA Mtb inh; call rule not given here
# An asterisk follows results filed as active; ? = inconclusive; / = not tested or not shown; + = active, no number. Unless noted, no stated cut-off is given here; in the data, active means inhibition above about 27%; inactive means the rest.
SMILES,Rv3671c inh,RecA splice inh,FBA Mtb inh,GDH-TPI counter-1,Mtb UGM inh,Mtb betalactam,Mtb FBA inh conf,GDH-TPI counter-2,others
Clc1ccc(-c2ccnc(-n3cccc3)n2)s1,-1.5,-14.1,45.3*,15.8,2.1,-3.7,+,156.9*,
O=C1NC(=S)N/C1=C/c1ccc(Oc2ccc(C(F)(F)F)cc2[N+](=O)[O-])c(Cl)c1,-5.7,-2.1,1.9,7.2,2.2,1.9,/,/,
CN(C)/C=N/c1nc2nccc(-c3cccnc3)n2n1,1.1,-9.8,27.2*,1.3,-0.7,-1.1,152.3*,106.5*,
CN(C)CCNC(=O)C(=O)NCC1OCCN1S(=O)(=O)c1ccc(F)cc1 (configuration not stated),/,/,0.5,2.7,/,/,/,/,
COc1ccc(Nc2nc(Nc3ccc(OC)cc3)nc(SC3=NCCS3)n2)cc1,-17.8,4.1,41.0*,-5.0,-0.6,-0.4,116.3*,77.4*,
C=CCNC(=O)/C(C#N)=C/c1c(N2CCCCCC2)nc2ccccn2c1=O,4.2,2.2,37.1*,9.3,1.1,?,5.1,-2.1,
CCCC(=O)N(Cc1cc(=O)[nH]c2ccccc12)c1ccc(OC)cc1,6.0,4.5,-3.2,2.9,0.8,-11.0,/,/,
Cc1ccc(C(=O)N(Cc2cccs2)C2CCS(=O)(=O)C2)cc1 (configuration not stated),10.3,12.7,3.5,2.7,1.6,2.6,/,/,
CC1Nc2ccccc2C(=O)N1NS(C)(=O)=O (configuration not stated),5.9,/,50.3*,9.6,1.6,2.0,74.0*,60.7*,
CCO[C@@H]1OC(C(=O)N2CCOCC2)=C[C@H](c2ccccc2)[C@H]1CCCO,5.7,0.6,2.9,0.4,2.2,-1.6,/,/,
COc1cc(-c2nc(-c3ccccc3)c(-c3cccs3)[nH]2)cc(OC)c1OC,1.6,-1.2,46.0*,17.9,0.2,55.1,1.1,-4.5,
Cn1c(SCc2ccccc2F)nc2cccnc21,-11.2,2.5,2.6,6.2,0.2,2.0,/,/,
Cc1ccc2nc(-c3ccsc3)c(NC3CCCC3)n2c1,3.9,0.2,27.7*,8.8,-1.1,4.4,17.8,13.9*,
CCO[C@@H]1c2c(ccc3ccc(=O)oc23)OC(C)(C)[C@H]1O,5.3,/,55.6*,17.0,-0.9,0.3,21.1,8.4,GDH-TPI dose=2.89*
CCOc1ccc(C(=O)NCC(=O)NCC2CCCCC2)cc1OCC,-2.7,0.3,5.2,-2.3,-0.8,2.7,/,/,
O=C(O)c1ccc(-c2ncc[nH]2)cc1,-8.4,-3.2,48.9*,-1.9,0.4,-3.3,0.0,1.6,
Cc1ccn2c(C(=O)N/N=C/c3ccc(Cl)cc3)c(C)nc2c1,/,-0.5,2.0,9.6,/,/,/,/,
O=C(NCc1ccccn1)c1ccc2c(c1)N(Cc1ccccc1)CCS2,2.1,2.3,93.6*,7.2,-0.9,0.2,3.0,0.1,
O=c1cc(CSc2nc3ccccc3c(=O)[nH]2)c2ccc(O)cc2o1,/,-1.0,28.3*,21.0,/,/,101.7*,74.9*,
C=CCOc1c(CNc2cccc(C(=O)O)c2)cccc1OCC,-5.3,0.0,24.9,0.3,-3.0,3.6,/,/,
Cc1cnc2cc(Cl)ccc2c1SCC(=O)O,/,0.9,3.1,12.3,-0.7,3.9,/,/,
Cc1ccc(-c2nc(C#N)c(NCCc3ccccn3)o2)cc1,-7.2,1.1,10.0,16.1,2.4,8.0,/,/,
COc1cccc(C(O)c2nc3ccccc3n2C(C)C)c1 (configuration not stated),-6.3,3.5,1.5,8.6,2.7,0.7,/,/,
CCCCN(C)CCNC(=O)c1cc2c(-c3ccccc3F)nn(C)c2s1,5.8,-2.0,45.9*,5.9,1.7,6.5,37.5*,32.5*,
COc1cc(NC(=O)CSc2nc3cc(C)ccc3cc2C)c(C(=O)O)cc1OC,7.3,-0.9,27.3*,6.9,0.5,-3.1,45.3*,24.9*,
SMILES,Rv3671c inh,RecA splice inh,FBA Mtb inh,GDH-TPI counter-1,Mtb UGM inh,Mtb betalactam,Mtb FBA inh conf,GDH-TPI counter-2,others
CC(CC(=O)Nc1ccc2c(c1)c(=O)n(C)n2-c1ccc2ccccc2c1)C(F)(F)F (configuration not stated),/,/,6.4,7.5,/,/,/,/,
COc1ccc(Cn2nnnc2C(CC(C)C)N2CCN(c3ccccc3)CC2)cc1 (configuration not stated),2.7,2.2,54.8*,4.0,-0.3,-9.4,23.0,9.2,GDH-TPI dose=>10
CCOc1ccc2[nH]c3c(N4CCc5ccccc5C4)ncnc3c2c1,12.4,19.5,32.4*,10.2,0.8,92.1,+,+,
Cc1ncc([N+](=O)[O-])n1CCOC(=O)c1cc(Cl)cc(Cl)c1N,5.4,9.0,6.9,11.8,0.9,9.1,/,/,
CCCCC(SCC(=O)Nc1ccccc1)C(=O)O (configuration not stated),4.4,-1.2,67.0*,6.8,-0.3,-1.6,185.8*,160.0*,
COC(=O)c1oc2ccc(Cl)cc2c1N,-16.3,-1.5,67.3*,15.0,1.2,-3.8,6.8,1.6,
Cc1nc2ccc(N)cc2c(=O)n1Cc1ccc(Cl)cc1,-9.3,0.9,41.1*,9.9,-0.4,2.4,40.4*,33.5*,
COc1cc(-c2nnc(SCC(=O)Nc3ccc(C(=O)O)cc3)o2)cc(OC)c1OC,-2.2,/,-0.9,4.7,-0.2,-4.4,/,/,
Cc1ccc(-c2c(C#N)c(N)nc3c2CCCCCC3)o1,4.3,2.6,31.5*,25.9,0.4,6.1,51.2*,38.2*,
COc1ccc(-c2csc(CCn3nc(C)cc3C)n2)cc1,3.1,3.1,3.2,-5.4,0.2,2.2,/,/,
COc1ccc(N2CCN(CCC(N)=O)CC2)cc1,1.2,-7.7,31.1*,7.5,1.7,-1.1,77.8*,53.0*,
O=C(NCC1CCCO1)c1cc2c(=O)[nH]c3ccccc3c2s1 (configuration not stated),-2.0,-4.0,35.0*,-2.2,-3.6,1.8,53.0*,55.1*,
Cc1cc(C)nc(N2N=C(c3ccccc3)CC2=O)n1,-0.5,/,0.6,14.6,0.2,-11.1,/,/,
O=C(NC(=S)Nc1ccc(CN2CCOCC2)cc1)c1ccc([N+](=O)[O-])cc1,2.7,0.9,32.8*,2.1,-2.0,6.7,4.8,-4.0,
COc1ccc(C)cc1NC(=O)CNC(C)C(=O)Nc1ccc(C(C)=O)cc1 (configuration not stated),-6.7,-1.1,1.2,-5.9,2.6,-4.2,/,/,
Cc1ccc2nc(-c3sc4nc(C)cc(C)c4c3N)[nH]c2c1,11.8,-22.4,30.3*,9.1,-0.3,-4.0,112.2*,81.9*,
N#Cc1cnn(-c2ccc(F)cc2)c1N,2.9,0.2,0.4,-0.7,-2.2,-11.1,/,/,
